The structures appear in SMILES notation. Results filed as inconclusive are left out. Entries that show only a call come without a potency. Unmarked numbers belong to inactive results. Calls of active or inactive are those of the source. Calls come from the whole dose curve; as a rule, active = well fitted inhibition curve with a large enough effect; inconclusive = small, poorly fitted or top-dose-only effect; inactive = no such curve, though single readings can be large or run the other way.

Protein phosphatase 1D (Homo sapiens), sequence (O15297 whole entry, looked up): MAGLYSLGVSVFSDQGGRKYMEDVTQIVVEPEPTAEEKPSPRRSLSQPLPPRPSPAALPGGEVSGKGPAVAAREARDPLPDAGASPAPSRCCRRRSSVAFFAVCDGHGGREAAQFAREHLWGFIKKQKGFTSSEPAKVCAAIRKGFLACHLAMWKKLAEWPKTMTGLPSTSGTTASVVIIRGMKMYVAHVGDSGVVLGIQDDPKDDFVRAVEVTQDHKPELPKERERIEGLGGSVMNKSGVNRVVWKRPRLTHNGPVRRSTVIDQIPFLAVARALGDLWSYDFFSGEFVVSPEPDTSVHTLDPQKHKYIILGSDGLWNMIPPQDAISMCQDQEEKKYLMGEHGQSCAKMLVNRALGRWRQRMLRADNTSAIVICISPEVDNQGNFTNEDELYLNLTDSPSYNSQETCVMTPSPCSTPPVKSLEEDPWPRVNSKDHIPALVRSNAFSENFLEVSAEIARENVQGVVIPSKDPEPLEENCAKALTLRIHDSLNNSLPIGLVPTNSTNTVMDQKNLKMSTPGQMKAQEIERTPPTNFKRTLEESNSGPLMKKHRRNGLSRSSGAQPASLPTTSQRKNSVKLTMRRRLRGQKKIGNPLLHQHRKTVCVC

The test concerns the target Protein phosphatase 1D (Homo sapiens) (UniProt O15297). The experiment in a line: RapidFire Mass Spectrometry qHTS Assay for Modulators of WT P53-Induced Phosphatase 1 (WIP1) (AID 1347424). Conditions: WIP1 dephosphorylation of phosphopeptide, RapidFire MS; series mostly up to 63 µM. In outline: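 RapidFire mass spectrometry measured dephosphorylated peptide after 5 min room-temperature reaction of 2 uM VEPPL-pS-QETFS with 10 nM WIP1 (50 mM Tris-HCl pH 7.5, 30 mM MgCl2, 0.1 mM EGTA, BSA), following 1 hr compound preincubation; 1 uM isotope-labelled product standard.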
A general note: Quantitative high-throughput screening tests each substance at several concentrations.
In the case of `C#C[C@]1(OC(C)=O)CC[C@H]2[C@@H]3CCC4=C[C@@H](OC(C)=O)CC[C@@H]4[C@H]3CC[C@@]21C`, the Potency entry was “inactive”. Consider `C[C@]12CCC(=O)C=C1[C@@H]1C[C@@H]1[C@H]1[C@@H]3[C@@H]4C[C@@H]4[C@@]4(CCC(=O)O4)[C@@]3(C)CC[C@@H]12`, for which the Potency entry is “inactive”. On to `C=C(CC)C(=O)c1ccc(OCC(=O)O)c(Cl)c1Cl`, for which the Potency result is “inactive”. As for `C[C@]12CC[C@H]3[C@@H](CCC4=CC(=O)CC[C@@]43C)[C@@H]1CC[C@@H]2C(=O)CO`, the Potency entry was “inactive”. Regarding `C[C@H]1C[C@H]2[C@@H]3CCC4=CC(=O)C=C[C@]4(C)[C@@]3(Cl)[C@@H](O)C[C@]2(C)[C@@]1(O)C(=O)CO`, the Potency result is “inactive”. In the case of `CC(=O)Oc1ccc2c(c1)CC[C@@H]1[C@@H]2CC[C@]2(C)[C@@H](O)CC[C@@H]12`, the Potency result is “inactive”. For the molecule `CCN(CC)CCOc1ccc(C(O)(Cc2ccc(Cl)cc2)c2ccc(C)cc2)cc1` (stereo unspecified), the Potency entry was “inactive”. On to `CCCCCCCCCCCCCCCC[N+](C)(C)CC`, for which the Potency result is “inactive”. The same measure, in the same setting: then `CC(O)C(=O)O` (stereo unspecified), with “inactive”.

Regarding `CCCOC(C(=O)OC1CCN(C)CC1)(c1ccccc1)c1ccccc1`, the Potency entry is “inactive”. On to `C[C@]12CC[C@@H]3c4ccc(O)cc4CC[C@H]3[C@@H]1C[C@@H](O)[C@@H]2O`, for which the Potency entry is “inactive”.

Consider `CC(C)(C)CC(C)(C)c1ccc(OCCOCC[N+](C)(C)Cc2ccccc2)cc1`, for which the Potency result was “inactive”. Still for that read-out and setting: then `O=C(O)CCCCC(=O)O`, with “inactive”.

As for `CCCCCCCCCCOCC(O)CN` (stereo unspecified), the Potency entry is “inactive”.

Take `CC(=O)OCC(=O)[C@@]1(OC(C)=O)[C@@H](C)C[C@H]2[C@@H]3C[C@H](F)C4=CC(=O)C=C[C@]4(C)[C@@]3(F)[C@@H](O)C[C@@]21C`: the Potency result was “inactive”. For `CC(=O)Oc1ccc(C(c2ccc(OC(C)=O)cc2)c2ccccn2)cc1`, the Potency result is “inactive”.

Regarding `C/C=C/c1ccc(OC)cc1`, the Potency entry is “inactive”. In the case of `CC1=C(C(=O)OC(C)C)C(c2cccc([N+](=O)[O-])c2)C(C(=O)OC2CN(C(c3ccccc3)c3ccccc3)C2)=C(N)N1` (stereo unspecified), the Potency result is “inactive”. `C[C@H]1[C@H](NC(=O)/C(=N/OC(C)(C)C(=O)O)c2csc(N)n2)C(=O)N1S(=O)(=O)O` (stereo in doubt): the Potency result was “inactive”.

`CN(C(=O)CN(CCO)CC(=O)N(C)C(C)(C)Cc1ccccc1)C(C)(C)Cc1ccccc1`: the Potency result was “inactive”. Turning to `C[C@]12C=CC(=O)C=C1[C@@H](F)C[C@@H]1[C@@H]2[C@@H](O)C[C@@]2(C)[C@H]1CC[C@]2(O)C(=O)CO`, the Potency result was “inactive”. `Nc1ccc(/C=C/c2ccc(N)cc2S(=O)(=O)O)c(S(=O)(=O)O)c1`: the activity change, negative = inhibition is -4.22% [at 0.505 µM]. On to `COc1cc(-c2ccc(=O)[nH]n2)ccc1OC(F)F`, for which the Potency result is “inactive”. On to `CCCC(=O)O[C@]1(C(=O)CO)CC[C@H]2[C@@H]3CCC4=CC(=O)CC[C@]4(C)[C@H]3[C@@H](O)C[C@@]21C`, for which the Potency entry was “inactive”.

For `CCCCCCCCCCCCCCNCCO`, the Potency result is “inactive”. The same measure, in the same setting: the result for `C[C@]12CCC(=O)C=C1CC[C@H]1[C@@H]3CC[C@](O)(C(=O)CO)[C@@]3(C)C[C@H](O)[C@@]12F` reads “inactive”.

Source of the values: PubChem BioAssay (NCATS).
